This note sets out measurements from PubChem BioAssay (EPA / NIEHS).

Inconclusive results are not listed. Active and inactive are the calls of the source. How the source made its calls: active means hit-call score of the fitted dose curve at least 0.9, where 1 is the maximum; inactive means score below 0.9.

The assay can be described thus: ATG_M_61_XSP2: Attagene TRANS-FACTORIAL Multi-Species (XSP2) HepG2 Assay for M61 Transcription Factor (Internal Marker) (AID 2283835).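 Further: active means a rise in signal above the DMSO baseline.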 As to the method: ATG_XSP2_multi-species_TRANS is a cell-based, multiplexed assay created by modifying the existing Attagene TRANS-FACTORIAL system to include a panel of nuclear receptors from some or all the following species: human (Homo sapiens), mouse (Mus musculus), frog (Xenopus laevis), zebrafish (Danio rerio), chicken (Gallus gallus), and turtle (Chrysemys picta). The ECOTOX-FACTORIAL format uses HepG2, a human liver cell line, with measurements taken at 24 hours after chemical dosing in a 24-well plate. Xsp2 included 3 nM 6-alpha-fluorotestosterone and 1.5 nM norgestrel to stimulate the androgen receptor.ATG_M_61_XSP2 is one of 29 assay components measured or calculated from the ATG_XSP2_multi-species_TRANS assay. It is designed to make measurements of mRNA induction, a form of inducible reporter, as detected with fluorescence intensity signals by Reverse transcription polymerase chain reaction (RT-PCR) and Capillary electrophoresis technology.This assay endpoint, ATG_M_61_XSP2, was analyzed in the positive analysis fitting direction relative to DMSO as the negative control and baseline of activity. Using a type of inducible reporter, measures of mRNA for gain-of-signal activity can be used to understand the background control at the transcription factor-level as they relate to the gene. Furthermore, this assay endpoint can be referred to as a secondary readout, because this assay has produced multiple assay endpoints where this one serves a background control function. To generalize the intended target to other relatable targets, this assay endpoint is annotated to the background measurement intended target family, where the subfamily is internal marker.
Human liver HepG2 cells are transiently transfected with multiple reporter transcription units (MRTUs) in 6-well plates using FuGene 6 reagent (Roche; 3 ml FuGene/1 mg DNA). The MRTU constructs are regulated by a cis-regulating element (promoter). […] A major difference between the CIS and TRANS system is that in CIS activities of endogenous TFs are measured, whereas the TRANS assay evaluates changes in activities of exogenous, chimeric NR-Gal4 proteins. […] At the end of 24 hour incubation, total RNA was isolated using TriZol reagent (Invitrogen). The isolated RNA is then reverse-transcribed using oligo(dT) primer and Mo-MLV reverse transcriptase (Invitrogen) with DNAse I (Ambion) treatment for 30 min. The one-tenth of the produced cDNA was amplified by PCR using Taq DNA polymerase (Invitrogen) and two reporter sequence-specific primers. The PCR products were fluorescently labeled by primer extension with 6-arboxyfluorescein (6-FAM) 5'-labeled reporter sequence-specific primer (2 min at 95 C, 20 s at 68 C and 10 min at 72 C) and these products were digested with 5U of HpaI (New England Biolabs) for 2h at 37 C. The fragments were purified using Qiaquick PCR columns (Qiagen), analyzed on an ABI 3130xL genetic analyzer (Applied Biosystems) with peak positions identified by using a set of X-rhodamine (ROX)-labeled MapMarker1000 molecular weight standards (BioVentures). The raw capillary electrophoresis data was processed using Attagraph software (Attagene).
For the compound `CCCCC(CC)COC(=O)c1ccccc1C(=O)O` (stereo unspecified), the result was inactive.
Regarding `CC(=O)S[C@@H]1CC2=CC(=O)CC[C@]2(C)[C@H]2CC[C@@]3(C)[C@@H](CC[C@@]34CCC(=O)O4)[C@H]12`, the result was inactive.
The result for `C=CCOC(Cn1ccnc1)c1ccc(Cl)cc1Cl` (stereo unspecified) reads “inactive”; that for `CC(C)(c1ccc(O)cc1)c1ccc(O)cc1`, “inactive”.
As to `N[C@@H](Cc1cc(I)c(Oc2ccc(O)c(I)c2)c(I)c1)C(=O)O`, the call was inactive.
The result for `CC(C)CCCCCCc1ccc(O)cc1` reads “inactive”; that for `C#C[C@]1(O)CC[C@H]2[C@@H]3CCC4=CC(=O)CC[C@@H]4[C@H]3CC[C@@]21CC`, “inactive”.
Then `CN(C)C(=O)Nc1ccc(Cl)c(Cl)c1`, with “inactive”; and `Oc1ccc(C(c2ccc(O)cc2)C(Cl)(Cl)Cl)cc1`, with “inactive”; and `CSC(=O)c1cccc2nnsc12`, with “inactive”.
The result for `O=C(c1ccc(O)cc1O)c1ccc(O)cc1O` reads “inactive”.
